3T3 cytotox = cytotoxic compounds in NIH 3T3 cells; NIH 3T3 viability, CellTiter-Glo ATP luminescence, 48-72 h; Potency, µM (highest dose often 96.7 µM), for inactives: top-dose activity change, negative = cytotoxicity, hits mostly inhibitors; hit rate 4.3% among 94,000; further: nearly all actives have a fitted effect of over 55% in size
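ATP-dependent luminescence (CellTiter-Glo) served as the viability signal for NIH 3T3 cells treated with compound for 48 or 72 hr at 37 °C.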
HEK cytotox = HEK 293 cell cytotoxicity; HEK 293 viability, ATP luminescence (CellTiter-Glo), 48-72 h; Potency, µM (highest dose often 115 µM), for the others: at the highest dose activity change, negative = cytotoxicity, most hits filed as inhibitors; hit rate 6.6% among 94,000; further: nearly all actives have a fitted effect of over 60% in size
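250 HEK 293 cells/well; compound by pintool; incubated 48 or 72 hr at 37 degree Celsius; CellTiter-Glo added, 10 min RT, luminescence imaged.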
SNCA expr inhib = SNCA gene expression inhibition | Potency, µM (series often up to 57.2 µM), without a hit: at the highest dose activity change, negative = inhibition, actives largely listed as inhibitors | AID 1671194 | HEK-293 SNCA-luciferase knock-in, luminescence, 24 h | hit rate 0.17% among 140,000;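 further: plate controls were DMSO cells for no effect and cell-free wells for full effect; nearly all actives have a fitted effect of over 45% in size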
NPR1 antag = antagonists of human natriuretic peptide receptor Npr1. P16066. HEK293 hNpr1 GloSensor cGMP, ANP-stimulated luminescence. Potency, µM (highest dose often 46.3 µM), inactives show at the top dose activity change, negative = inhibition, most hits filed as inhibitors. hit rate 1.6% among 76,000. AID 1347048; calls by dose curve; further: nearly all actives have a fitted effect of over 60% in size
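HEK293 cells stably expressing human Npr1 and cGMP GloSensor pGS-40F, loaded 2 h with 2% GloSensor reagent, given compound 30 min at room temperature. Luminescence read before and 20 min after 0.1 nM hNppA.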
HEK293 viab = reduces viability of HEK-293 SNCA reporter cells | HEK-293-SNCA-luc viability, GF-AFC fluorescence, 24 h | Potency, µM (highest dose often 57.1 µM), without a hit: top-dose activity change, negative = cytotoxicity, usual class: cytotoxic | hit rate 0.12% among 150,000 | AID 1671193;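 further: 0% = DMSO-treated cells and -100% = medium-only wells without cells; nearly all actives have a fitted effect of over 30% in size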
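HEK-293-SNCA-luc cells (1500/well) plated 24 h, then exposed 24 h to a dilution series; GF-AFC added 30 min at 37C, fluorescence 405/540 nm; normalised to medium-only and DMSO wells, Hill fit.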
Luciferase inh = inhibitors of firefly (Photinus pyralis) luciferase | purified P. pyralis luciferase, luminescence, biochemical | Potency, µM (top dose mostly 115 µM), actives largely listed as inhibitors | hit rate 2.5% among 76,000 | AID 1347043; further: nearly all actives have a fitted effect of over 65% in size
Target sequence (P08659 whole entry, looked up): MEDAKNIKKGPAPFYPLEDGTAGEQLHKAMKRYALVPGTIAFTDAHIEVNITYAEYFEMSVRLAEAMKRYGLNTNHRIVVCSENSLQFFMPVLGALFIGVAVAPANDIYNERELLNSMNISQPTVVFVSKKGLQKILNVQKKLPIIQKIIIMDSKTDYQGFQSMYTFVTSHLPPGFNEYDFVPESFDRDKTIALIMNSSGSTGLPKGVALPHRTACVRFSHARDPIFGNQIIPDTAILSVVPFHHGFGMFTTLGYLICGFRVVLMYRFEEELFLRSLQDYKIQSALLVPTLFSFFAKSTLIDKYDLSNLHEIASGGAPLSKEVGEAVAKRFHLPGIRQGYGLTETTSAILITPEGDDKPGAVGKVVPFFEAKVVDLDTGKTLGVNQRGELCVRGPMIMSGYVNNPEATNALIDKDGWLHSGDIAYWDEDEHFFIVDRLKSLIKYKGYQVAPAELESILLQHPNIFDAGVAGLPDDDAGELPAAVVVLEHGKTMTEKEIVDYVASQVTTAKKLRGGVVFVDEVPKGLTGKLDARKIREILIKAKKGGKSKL
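Inhibitors were tested against purified firefly luciferase in a biochemical, low-substrate format (both substrates at 10uM) and luminescence measured with a CCD imager.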
* marks the source's active call; other numbers are inactive results; i = inactive; u = inconclusive; x = not tested or not shown; ! = a repeat was not active; [ ] = another dose, or the depositor's remark. In the library only some 7.2% were active in any assay of this set; here they are far more common. Unless noted, the call rests on the fitted dose curve; in most records, active means well fitted curve in the direction sought with a large enough effect; inconclusive means small, poorly fitted or top-dose-only effect, or another doubt; inactive means no such curve, though single readings can be large; an effect the other way counts as inactive or inconclusive. Unless noted, on the % scale 0 is the no-effect control and ±100 the full control effect; potency means the concentration at half of the fitted maximal effect.

SMILES	3T3 cytotox	HEK cytotox	SNCA expr inhib	NPR1 antag	HEK293 viab	Luciferase inh
COc1ccc(C(=O)N2C[C@@H]3OCC(=O)N(CC4CC4)[C@@H]3C2)cc1	-4%[174 µM]	-11%[172 µM]	-14%[87.6 µM]	-2%[70.6 µM]	-6%[87.6 µM]	i
CCCNC(=O)N1CC[C@@H](CC(=O)O)[C@@H](CC2=NCCc3ccc(OC)cc32)C1	i	2%[172 µM]	13%[87.6 µM]	2%[70.6 µM]	-8%[87.6 µM]	i
C[S+](=O)([O-])N1CCC(Cn2ccc3c(N4CCOCC4)nc(-c4ccncc4)cc32)CC1	28µM*	u	-8%	3%	5%	i
Cc1ccc(-n2c(C3CCN(C(=O)Cc4ccccc4)CC3)n[nH]c2=O)cc1	u	4%	3%	5%	-1%	i
O=C1CC2(CCN(C(=O)C3CCN([S+](=O)([O-])c4cccs4)CC3)CC2)Oc2ccccc2N1	u	28µM*	13%	x	-20%	x
O=C(C1CCCN(Cc2cccc(-c3cccs3)c2)C1)N1CCOCC1 (stereo unspecified)	-24%	u	16%	x	4%	x
COc1ccc(-c2noc([C@@H]3C[C@H](NS(=O)(=O)c4cccs4)CN3C)n2)cc1	u	u	59%[87.6 µM]	u	-20%[87.6 µM]	u
N#Cc1cccc(CN2CCOC[C@H]2c2ncc(-c3ccc(C(F)(F)F)cc3)[nH]2)c1	u	89µM*	-30%[87.6 µM]	u	-9%[87.6 µM]	i
COc1ccccc1CNC(=O)CNC(=O)c1cccc(-c2ccc(C(F)(F)F)cc2)c1	u	35µM*	-6%	x	1%[12.5 µM]	x
Nc1ncccc1CN1CCN(C(=O)CO)CC(C(=O)O)C1 (stereo unspecified)	4%	i	2%	15%	6%	i
COc1ccc(CNC(=O)c2c(C)noc2-c2cccc(F)c2)cc1	-29%	-17%	-4%	1%	4%	i
CC(C(=O)NCc1ccccc1)N1C(=O)COc2ccc(C(=O)COc3ccc(F)cc3)cc21 (stereo unspecified)	-29%	u	3%	2%	-15%	i
Cc1cccc(OCC(=O)N2CCC(Cc3nc(-c4cnccn4)no3)CC2)c1	u	-23%	-9%	-3%	-5%	i
O=C1Nc2ccccc2C12CCN(S(=O)(=O)c1cccs1)C2 (stereo unspecified)	u	89µM*	3%[87.6 µM]	-4%[70.6 µM]	-21%[87.6 µM]	i
Cc1noc(C)c1-c1cc2c(cc(C)n2C)c(-c2cccnc2)n1	u	u	61%[87.6 µM]	4%[70.6 µM]	7%[87.6 µM]	i
Cc1noc(C)c1-c1cc2cc(C(C)C)oc2c(Nc2ccn(C)n2)n1	u	63µM*	-19%[87.6 µM]	1%[70.6 µM]	-30%[87.6 µM]	i
O=C(COc1ccc(Cl)cc1Cl)N1CCCCC1c1ccccn1 (stereo unspecified)	u	45µM*	35%	u	-7%	u
O=C(NC1CCN(Cc2cccc(-c3cccs3)c2)CC1)c1ccccc1	-31%	35µM*!	-8%	x	13%[12.5 µM]	x
Cc1ccc(C(=O)N2CCC(C(=O)N3CCC4(CC3)CC(=O)Nc3ccccc3O4)CC2)cc1	-8%	u	-11%	x	-3%	x
COC(=O)CNC(=O)N1CC[C@@H]2COC(=O)N(Cc3ccccc3)[C@@H]2C1	-12%	0%	-15%	x	7%	x
CS(=O)(=O)N1CCC(C2CCN(C(=O)CN3CCOCC3)C2)CC1 (stereo unspecified)	-1%	i	-18%	8%	5%[12.5 µM]	i
Cc1nc2c(c(-c3ccc(O)cc3)n1)CN(C(=O)Nc1ccccc1)CCC2	-7%	i	19%	1%	6%	i
COc1ccccc1CCn1cnc(-c2ccccc2)c1-c1cn(C)nc1C	u	79µM*	3%	-5%	3%	i
O=C(Cc1ccccn1)N1CCCN(c2nc3ncccc3o2)CC1	u	-22%	7%	13%	4%	i
